Screens as filed in PubChem BioAssay.
Rows were chosen to be rich in hits. Some 3% of all compounds tested hit in one or more screens of this group.
MITF TRPM1 HTS: MITF TRPM1 promoter activation in melanoma cells | SK-MEL-5 TRPM1-promoter luciferase, 24 h; % of positive control, neutral wells = 0 | activation, % at 12.5 µM | 300,000 tested, 0.75% active;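 active means mean activation of at least 80% with every replicate also reaching 80%; inconclusive means mean reaches 80% but some replicate falls short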
C2C12 statin: protects C2C12 myotubes from simvastatin toxicity; rescue of ATP level, % at 7.49 µM; 330,000 tested, 0.78% active; ATP luminescence, 48 h; scaled: DMSO 0, geranylgeraniol control 100;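 active means mean ATP rescue above about 67%, or every replicate alone reaching that limit, limit read from the data, passing the limit was not always enough; inconclusive means no clear call, values can overlap the other calls; inactive means mean under the limit and some replicate under it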;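 further: myotubes were challenged with 10 µM simvastatin during compound exposure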
Wnt act: activators of Wnt/beta-catenin signaling; Wnt/beta-catenin reporter cell assay, activator, plate reader; activation, % at 9.35 µM; 300,000 tested, 1.2% active; in the data active means activation above about 30%, passing the limit was not always enough; inconclusive means no clear call, values can overlap the other calls
esBAF inh: inhibitors of esBAF chromatin remodeling in mouse ES cells. AID 602393. reporter increase, % at 12.5 µM. 350,000 tested, 2% active. Bmi1-luciferase knock-in reporter, 24 h; 100% = twice the neutral-well signal; in the data active means activation above about 40%; inconclusive means no clear call, values can overlap the other calls;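 further: a rise in the Bmi1 reporter signal indicates esBAF inhibition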
Of the large screens only hits and unclear results are named; the others gave an inactive call; ! = a repeat was not active.

O=C(C[C@H]1C[C@H]2c3cc(NC(=O)Nc4ccccc4)ccc3O[C@H]2[C@H](CO)O1)NCC1CC1	none (no result: MITF TRPM1 HTS, Wnt act)
Nc1ccccc1C#Cc1ccccc1	MITF TRPM1 HTS 133, Wnt act 39, esBAF inh 69
C[C@@H]1CCCCO[C@@H](CN(C)C(=O)c2ccccc2)[C@@H](C)CN([C@@H](C)CO)C(=O)c2cc(NC(=O)Nc3ccc(C(F)(F)F)cc3)ccc2O1	none (no result: MITF TRPM1 HTS, C2C12 statin, Wnt act)
Cc1[nH]nc2c1C1(C(=O)N(Cc3ccc(Cl)cc3)c3ccccc31)C(C#N)=C(N)O2 (centres undefined)	C2C12 statin 105
CCCCCn1c(N2CCC(C(N)=O)CC2)nc2c1c(=O)[nH]c(=O)n2C	C2C12 statin 107.0
CCOC(=O)C1=C(C)Nc2ccccc2N=C1NC(=O)c1cccc(S(=O)(=O)N(C)C)c1	C2C12 statin 111
COc1ccc(-c2c(C)nn(-c3ccccc3)c2N)cc1	MITF TRPM1 HTS 103, esBAF inh 63
COc1ccc(-c2nc(SC)n(C(=O)c3ccco3)n2)cc1	none (no result: C2C12 statin, Wnt act, esBAF inh)
C[C@H]1CN([C@@H](C)CO)C(=O)Cc2cc(NC(=O)Nc3ccc(F)cc3)ccc2O[C@@H]1CN(C)C(=O)Nc1ccccc1	none (no result: MITF TRPM1 HTS, Wnt act)
C[C@@H]1CCCCO[C@@H](CN(C)S(=O)(=O)c2ccc(Cl)cc2)[C@@H](C)CN([C@H](C)CO)C(=O)c2cc(NC(=O)Cc3ccccc3)ccc2O1	none (no result: MITF TRPM1 HTS, C2C12 statin, Wnt act)
CCOc1c(OC(C)=O)ccc(/C=C/c2ccc3cccc(OC(C)=O)c3n2)c1[N+](=O)[O-]	esBAF inh 66
N#CCC(=O)N/N=C/c1cccc(Oc2ccccc2)c1	none (no result: C2C12 statin, esBAF inh)
O=C(Nc1ccc2c(c1)CCC2)c1c(F)cccc1Cl	MITF TRPM1 HTS 88 (no result: C2C12 statin, esBAF inh)
O=C(Nc1ccc2c(c1)CCC2)Nc1ccc(F)cc1F	Wnt act 41, esBAF inh 71
COc1cc(-c2cc3nc(NCc4cccs4)ccn3n2)cc(OC)c1OC	Wnt act inconclusive (no result: MITF TRPM1 HTS)
Oc1ccccc1C1=Nc2nc3ccccc3n2C(c2ccccc2)C1 (centres undefined)	esBAF inh 49 (no result: Wnt act)
O=C1OCc2ccc(NC(=O)c3c(F)cccc3Cl)cc21	none
COc1ccccc1CNC(=O)C[C@@H]1C=C[C@H](NC(=O)CC2CC2)[C@@H](CO)O1	none (no result: MITF TRPM1 HTS, Wnt act)
NC(=O)c1ccsc1NC(=O)COC(=O)c1c(F)cccc1Cl	esBAF inh 112.4
Brc1c(CSc2nc3ccccc3o2)nc2ncccn12	Wnt act 49 (no result: MITF TRPM1 HTS, C2C12 statin)
Cc1ccc(C(=O)Nc2ccc3c(c2)nc2n3CCSC2)cc1	Wnt act 33 (no result: MITF TRPM1 HTS)
CCCOc1ccc(OCCSc2nnc(N)s2)cc1	esBAF inh 53 (no result: Wnt act)
C=CCn1cccc(C(=O)Nc2ccc(C)cc2)c1=O	none (no result: MITF TRPM1 HTS)
Cc1cccc(C(=O)Nc2sc(C)c(-c3ccccc3)c2C#N)c1	esBAF inh 49 (no result: Wnt act)
CCC(=O)n1nc(-c2ccc(OC)cc2)nc1SC	esBAF inh 43 (no result: Wnt act)
C[C@H](CO)N1C[C@H](C)[C@@H](CN(C)Cc2ccc(Oc3ccccc3)cc2)Oc2c(NC(=O)Nc3ccc(F)cc3)cccc2C1=O	none (no result: MITF TRPM1 HTS, Wnt act)
N#CC(Cc1ccc(OC(F)F)cc1)c1nc2ccccc2[nH]1 (centres undefined)	MITF TRPM1 HTS 91, esBAF inh 60
COc1ccc(S(=O)(=O)N(C)C[C@H]2Oc3c(NC(=O)Nc4ccccc4)cccc3C(=O)N([C@H](C)CO)C[C@@H]2C)cc1	none
COc1ccccc1OCCn1c(=O)sc2ccccc21	none (no result: MITF TRPM1 HTS)
COc1ccc(S(=O)(=O)N(C)C[C@H]2Oc3ccc(NC(=O)c4ccncc4)cc3CC(=O)N([C@H](C)CO)C[C@H]2C)cc1	none (no result: MITF TRPM1 HTS, Wnt act)
CCN(CC)c1ccc(C(=O)Nc2ccccc2)cc1[N+](=O)[O-]	MITF TRPM1 HTS 87 (no result: C2C12 statin, esBAF inh)
CCc1cc(C(=O)Nc2ccc(OC)nc2)sc1C	esBAF inh 47
c1ccc(-c2nc3ccccc3s2)nc1	Wnt act 59!
Cc1cccc(C)c1OCc1cc(C(=O)N2CCN(c3ccc(F)cc3)CC2)no1	esBAF inh 45
O=C1CC(c2ccccc2)Sc2nc3ccccc3n21 (centres undefined)	Wnt act 35 (no result: C2C12 statin, esBAF inh)
C/C(=N\NC(=O)c1ccc(Cl)cc1)c1cccs1	none
CSc1ccccc1NC(=O)COc1ccccc1Cl	none (no result: Wnt act)
CCN(CC)S(=O)(=O)c1ccc2oc(C(=O)NC3CCCc4ccccc43)c(C)c2c1 (centres undefined)	none (no result: Wnt act)
CN1CCN(C(=O)C[C@@H]2CC[C@@H]3[C@H](COc4ccc(NC(=O)C5CCOCC5)cc4C(=O)N3C)O2)CC1	none (no result: MITF TRPM1 HTS, Wnt act)
Cc1ccc(NC(=O)NC2CCCCCCC2)cc1	Wnt act 35 (no result: C2C12 statin, esBAF inh)
C/C=C/c1ccc2c(c1)O[C@@H](CN(C)Cc1ccc(C(=O)O)cc1)[C@H](C)CN([C@H](C)CO)S2(=O)=O	none (no result: MITF TRPM1 HTS, Wnt act)
C[C@H]1CN([C@@H](C)CO)C(=O)c2cc(NS(=O)(=O)c3cccs3)ccc2O[C@H]1CN(C)S(=O)(=O)c1ccc(F)cc1	none (no result: MITF TRPM1 HTS, C2C12 statin, Wnt act)
CN(C)C(CNC(=O)c1cccc(OC(F)F)c1)c1ccco1 (centres undefined)	esBAF inh 45
O=C(C[C@H]1C[C@H]2c3cc(NC(=O)Nc4ccc(F)cc4)ccc3O[C@H]2[C@H](CO)O1)NC1CCCC1	none (no result: MITF TRPM1 HTS, Wnt act)
CCOc1cc2[nH]c(=S)n(CCOC)c(=O)c2cc1OCC	C2C12 statin 111
C[C@@H]1CN([C@@H](C)CO)C(=O)Cc2cc(NC(=O)CCCN(C)C)ccc2O[C@H]1CN(C)CC1CCCCC1	none (no result: MITF TRPM1 HTS, Wnt act)
C[C@H](NC(=O)[C@H]1[C@H](CO)[C@H]2Cn3c(ccc(C4=CCCCC4)c3=O)[C@@H]1N2)c1ccccc1	none (no result: MITF TRPM1 HTS, Wnt act)
O=C(NC(=S)Nc1ccccc1Cl)c1ccco1	esBAF inh 58
CSc1nnc(NC(=O)c2ccc(S(=O)(=O)N(C)C)cc2)s1	Wnt act 40 (no result: C2C12 statin, esBAF inh)
COc1ccc(C(=O)CC(=O)c2ccc(OC)cc2)cc1	none
Cc1ccc(OCc2nnc(SCC(=O)c3ccccc3)n2Cc2ccco2)cc1	C2C12 statin 77 (no result: Wnt act)
COc1ccc(NC(=O)Nc2ccc3c(c2)C(=O)N([C@@H](C)CO)C[C@H](C)[C@@H](CN(C)C(=O)Cc2ccccc2)OCCCC[C@@H](C)O3)cc1	none (no result: MITF TRPM1 HTS, C2C12 statin, Wnt act)
O=C(COc1ccccc1[N+](=O)[O-])N1CCCc2ccccc21	none
Cc1oc2cc3c(C(=O)N4CCCCC4)c(C)oc3cc2c1C(=O)N1CCCCC1	esBAF inh 149 (no result: Wnt act)
S=C(NNC(=S)Nc1ccc(Cl)cc1)NNc1ccccc1	none (no result: MITF TRPM1 HTS, C2C12 statin, esBAF inh)
CC(C)C#Cc1cnc2c(c1)C(=O)N([C@@H](C)CO)C[C@H](C)[C@@H](CN(C)C(=O)c1cnccn1)O2	none (no result: MITF TRPM1 HTS, Wnt act)
COc1ccc(NC(=O)Nc2ccc3c(c2)C(=O)N([C@H](C)CO)C[C@H](C)[C@@H](CN(C)CC2CCCCC2)O3)cc1	none (no result: MITF TRPM1 HTS, Wnt act)
O=C(Nc1ccc2ncccc2c1)c1cccc(Br)c1	Wnt act 33, esBAF inh inconclusive
COc1ccccc1-n1cnc2cc(NCc3ccccc3O)ccc21	none
CC(C)Nc1nc(Cl)nc(Nc2ccccc2)n1	esBAF inh 61
CSc1ccccc1NC(=S)NCc1ccc(Cl)cc1	esBAF inh 59
O=C(Nc1cccc(O)c1)c1ccc(Br)c(S(=O)(=O)N2CCCCC2)c1	esBAF inh 65.7
Cc1cccc(-c2nc(C#N)c(N3CCC(C)CC3)o2)c1	none
COc1ccccc1C(=O)Nc1cc2ccccc2oc1=O	none (no result: Wnt act)
